Test results as given in PubChem BioAssay.
Active and inactive are the calls of the source.

How the values were obtained:
[1] = binders of probe aFSTL3 on microarray, primary screen, stem cell growth factor project, biochemical, small-molecule microarray, fluorescence 635/667 (AID 1064); conditions: higher = more signal;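 also: measures binding of the biotinylated anti-FSTL3 antibody to printed compounds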
[2] = binders from COS7 lysate, DM2A8 probe, primary screen, torsin A project, cell lysate, small-molecule microarray, fluorescence 635/667 (AID 1065); conditions: higher = more signal, COS7 lysate expressing mutant human TOR1A
[3] = binders of probe aFGF2 on microarray, primary screen, stem cell growth factor project, biochemical, small-molecule microarray, fluorescence 635/667 (AID 1067); conditions: higher = more signal;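 also: measures binding of biotinylated aFGF2 protein to printed compounds on slides; z-score merges feature fluorescence and signal-to-noise across triplicate slides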
[4] = binders of probe aFGF10 on microarray, primary screen, stem cell growth factor project, biochemical, small-molecule microarray, fluorescence 635/667 (AID 1071); conditions: higher = more signal;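 also: score merges 667 nm spot intensity and signal to noise from triplicate slides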
[5] = target: Neurogenic locus notch homolog protein 2 (Homo sapiens) (UniProt Q04721); assay: Notch2 binders on small-molecule microarrays, primary screen, biochemical, small-molecule microarray, 635 nm fluorescence, stem cell growth factors (AID 1073); conditions: Notch2 binding, higher = more signal
Sequence of Neurogenic locus notch homolog protein 2 (Homo sapiens) (Q04721 whole entry, looked up, canonical isoform): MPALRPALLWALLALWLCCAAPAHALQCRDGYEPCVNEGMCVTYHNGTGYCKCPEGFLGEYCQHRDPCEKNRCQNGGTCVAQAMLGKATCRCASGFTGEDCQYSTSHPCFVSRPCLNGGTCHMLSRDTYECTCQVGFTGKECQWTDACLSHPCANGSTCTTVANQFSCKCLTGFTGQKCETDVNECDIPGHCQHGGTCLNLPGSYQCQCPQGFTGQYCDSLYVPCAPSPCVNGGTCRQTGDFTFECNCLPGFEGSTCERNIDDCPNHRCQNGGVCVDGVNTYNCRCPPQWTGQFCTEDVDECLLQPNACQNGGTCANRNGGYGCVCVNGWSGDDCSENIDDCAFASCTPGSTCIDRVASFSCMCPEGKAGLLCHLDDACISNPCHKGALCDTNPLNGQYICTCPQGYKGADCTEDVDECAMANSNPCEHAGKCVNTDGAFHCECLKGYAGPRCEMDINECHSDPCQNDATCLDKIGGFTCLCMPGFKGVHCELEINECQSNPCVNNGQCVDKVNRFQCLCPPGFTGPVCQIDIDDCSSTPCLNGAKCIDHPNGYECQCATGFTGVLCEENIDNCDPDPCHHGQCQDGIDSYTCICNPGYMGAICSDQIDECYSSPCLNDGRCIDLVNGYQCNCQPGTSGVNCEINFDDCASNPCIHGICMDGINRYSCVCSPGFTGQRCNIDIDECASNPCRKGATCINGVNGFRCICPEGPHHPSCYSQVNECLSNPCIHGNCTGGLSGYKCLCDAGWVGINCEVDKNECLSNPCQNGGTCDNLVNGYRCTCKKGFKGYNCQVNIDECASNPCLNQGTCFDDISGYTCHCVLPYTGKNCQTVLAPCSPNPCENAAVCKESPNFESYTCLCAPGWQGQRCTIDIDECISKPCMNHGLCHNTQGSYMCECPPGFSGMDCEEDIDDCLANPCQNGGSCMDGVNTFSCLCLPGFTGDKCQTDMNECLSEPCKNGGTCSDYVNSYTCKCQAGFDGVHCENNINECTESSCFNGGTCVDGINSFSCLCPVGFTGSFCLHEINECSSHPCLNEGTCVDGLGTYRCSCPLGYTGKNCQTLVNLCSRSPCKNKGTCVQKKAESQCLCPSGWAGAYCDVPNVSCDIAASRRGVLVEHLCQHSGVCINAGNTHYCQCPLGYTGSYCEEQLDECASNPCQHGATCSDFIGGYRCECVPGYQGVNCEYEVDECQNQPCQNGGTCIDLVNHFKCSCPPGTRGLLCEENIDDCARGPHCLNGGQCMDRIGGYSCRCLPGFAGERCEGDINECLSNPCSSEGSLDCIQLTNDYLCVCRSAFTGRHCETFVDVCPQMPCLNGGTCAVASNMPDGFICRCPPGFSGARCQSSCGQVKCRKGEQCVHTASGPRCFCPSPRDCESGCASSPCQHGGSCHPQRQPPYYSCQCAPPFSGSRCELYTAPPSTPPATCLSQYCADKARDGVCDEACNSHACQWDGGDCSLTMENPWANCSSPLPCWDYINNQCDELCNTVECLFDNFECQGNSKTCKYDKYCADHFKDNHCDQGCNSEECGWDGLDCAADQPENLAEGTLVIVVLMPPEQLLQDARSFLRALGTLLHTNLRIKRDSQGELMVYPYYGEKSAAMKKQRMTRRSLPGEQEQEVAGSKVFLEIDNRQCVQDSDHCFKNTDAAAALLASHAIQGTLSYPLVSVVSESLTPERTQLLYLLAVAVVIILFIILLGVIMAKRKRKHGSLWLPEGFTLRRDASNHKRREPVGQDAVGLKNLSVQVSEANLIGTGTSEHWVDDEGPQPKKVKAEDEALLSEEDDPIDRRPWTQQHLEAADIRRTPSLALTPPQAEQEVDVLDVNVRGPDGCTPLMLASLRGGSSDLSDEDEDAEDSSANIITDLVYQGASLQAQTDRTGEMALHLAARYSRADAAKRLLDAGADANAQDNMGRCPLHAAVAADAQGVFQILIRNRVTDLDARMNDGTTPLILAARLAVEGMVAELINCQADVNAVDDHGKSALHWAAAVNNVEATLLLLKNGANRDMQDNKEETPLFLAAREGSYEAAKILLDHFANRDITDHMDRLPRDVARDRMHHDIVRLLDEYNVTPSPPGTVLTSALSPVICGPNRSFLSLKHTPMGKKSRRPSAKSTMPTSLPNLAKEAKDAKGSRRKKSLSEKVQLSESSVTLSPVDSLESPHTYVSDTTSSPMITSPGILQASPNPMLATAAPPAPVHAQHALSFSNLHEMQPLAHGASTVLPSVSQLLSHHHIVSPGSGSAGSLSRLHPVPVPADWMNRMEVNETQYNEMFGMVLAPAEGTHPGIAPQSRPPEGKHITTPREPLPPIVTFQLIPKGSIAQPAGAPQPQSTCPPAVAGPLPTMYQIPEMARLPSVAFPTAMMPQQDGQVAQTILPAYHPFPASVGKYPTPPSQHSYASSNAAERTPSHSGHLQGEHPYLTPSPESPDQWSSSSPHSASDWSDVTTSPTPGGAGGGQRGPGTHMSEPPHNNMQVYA

[6] = target: Pro-neuregulin-1, membrane-bound isoform (Homo sapiens) (UniProt Q02297); assay: NRG1 binders on small-molecule microarrays, primary screen, psychiatric disease protein project, biochemical, small-molecule microarray, fluorescence 635/667 (AID 1075); conditions: NRG1 binding, 635 nm fluorescence, higher = more signal;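 also: score combines 667 nm spot fluorescence with signal to noise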
[7] = system: Neuregulin-1 EGF-like domain; assay: binders of neuregulin-1 EGF-like domain, primary screen, biochemical, small-molecule microarray, 635 nm fluorescence (AID 1081); conditions: small-molecule microarray binding, higher = more signal;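 also: binding of the protein to compounds printed on small-molecule microarray slides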
[8] = FRG1 promoter luciferase signal modulators, primary screen, FRG1 inhibition for FSHD, cell-based, C2C12 myotubes, firefly/Renilla luciferase, luminescence (AID 1084); conditions: higher = more signal, called active from +8 up or from −8 down
[9] = binders of probe aFST on microarray, primary screen, stem cell growth factor project, biochemical, small-molecule microarray, fluorescence 635/667 (AID 1086); conditions: higher = more signal;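 also: score merges 667 nm fluorescence with signal-to-noise of each printed compound spot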
[10] = binders of probe aHhip on microarray, primary screen, stem cell growth factor project, biochemical, small-molecule microarray, fluorescence 635/667 (AID 1087); conditions: higher = more signal;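 also: score merges spot fluorescence at 667nm with spot signal to noise ratio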
[11] = system: PRMT1 (protein arginine N-methyltransferase 1); assay: PRMT1 binders on small-molecule microarrays, primary screen, biochemical, small-molecule microarray, 635 nm fluorescence (AID 1088); conditions: small-molecule microarray binding, higher = more signal;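 also: binding of Prmt1 protein to compounds spotted on small-molecule microarray slides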
[12] = yeast growth modulation, basal conditions, primary screen, YJM789 clinical isolate, OD600, 24 h (AID 1089);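 also: growth of clinical yeast isolate S. cerevisiae YJM 789 seeded 1000 cells per well; test concentration not given here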; conditions: S. cerevisiae YJM789 growth, higher = more signal, called active from +8 up or from −8 down
[13] = fission yeast growth modulation, primary screen, strain 972, OD600, 24 h, no modulator (AID 1090);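 also: basal condition with compound alone and no growth modifier present; test concentration not given here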; conditions: S. pombe 972 growth, higher = more signal, called active from +8 up or from −8 down
[14] = S. cerevisiae growth modulation with rapamycin, primary screen, strain BY4716, OD600, 96 h (AID 1091); conditions: higher = more signal, called active from +8 up or from −8 down; also: test concentration not given here
[15] = target: Torsin-1A-interacting protein 2 (Homo sapiens) (UniProt Q8NFQ8); assay: LULL1 binders on small-molecule microarray, primary screen, cell lysate, human LULL1 lysate, 635/667 nm fluorescence (AID 1092); conditions: hLULL1 lysate binding, 635 nm fluorescence, higher = more signal;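 also: probe is lysate of COS7 cells overexpressing human LULL1; score merges per-feature 667 nm fluorescence with signal-to-noise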
[16] = E. coli growth modulation, two-sided OD650, primary screen, E. coli filamentation project, strain DRC41, 24 h (AID 1093); conditions: OD650, 24 h, higher = more signal, called active from +8 up or from −8 down;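 also: MC1000 strain lacking acrAB efflux and sulA so SOS filamentation is blocked; test concentration not given here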
[17] = small-molecule microarray binders of probe aLefty2, primary screen, biochemical, biotinylated probe, 635/667 nm fluorescence (AID 1094); conditions: higher = more signal;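 also: score merges spot fluorescence near 667 nm with spot signal-to-noise ratio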
[18] = system: Noggin (protein binding on small-molecule microarray); assay: Noggin binders on small-molecule microarray, primary screen, biochemical, 635/667 nm fluorescence (AID 1095); conditions: 635 nm fluorescence, higher = more signal;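 also: score merges 667 nm feature fluorescence with signal to noise over triplicate slides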
[19] = target: Neurogenic locus notch homolog protein 3 (Homo sapiens) (UniProt Q9UM47); assay: NOTCH3 binders on small-molecule microarray, primary screen, biochemical, 635/667 nm fluorescence (AID 1096); conditions: NOTCH3 binding, 635 nm fluorescence, higher = more signal
Sequence of Neurogenic locus notch homolog protein 3 (Homo sapiens) (Q9UM47 whole entry, looked up): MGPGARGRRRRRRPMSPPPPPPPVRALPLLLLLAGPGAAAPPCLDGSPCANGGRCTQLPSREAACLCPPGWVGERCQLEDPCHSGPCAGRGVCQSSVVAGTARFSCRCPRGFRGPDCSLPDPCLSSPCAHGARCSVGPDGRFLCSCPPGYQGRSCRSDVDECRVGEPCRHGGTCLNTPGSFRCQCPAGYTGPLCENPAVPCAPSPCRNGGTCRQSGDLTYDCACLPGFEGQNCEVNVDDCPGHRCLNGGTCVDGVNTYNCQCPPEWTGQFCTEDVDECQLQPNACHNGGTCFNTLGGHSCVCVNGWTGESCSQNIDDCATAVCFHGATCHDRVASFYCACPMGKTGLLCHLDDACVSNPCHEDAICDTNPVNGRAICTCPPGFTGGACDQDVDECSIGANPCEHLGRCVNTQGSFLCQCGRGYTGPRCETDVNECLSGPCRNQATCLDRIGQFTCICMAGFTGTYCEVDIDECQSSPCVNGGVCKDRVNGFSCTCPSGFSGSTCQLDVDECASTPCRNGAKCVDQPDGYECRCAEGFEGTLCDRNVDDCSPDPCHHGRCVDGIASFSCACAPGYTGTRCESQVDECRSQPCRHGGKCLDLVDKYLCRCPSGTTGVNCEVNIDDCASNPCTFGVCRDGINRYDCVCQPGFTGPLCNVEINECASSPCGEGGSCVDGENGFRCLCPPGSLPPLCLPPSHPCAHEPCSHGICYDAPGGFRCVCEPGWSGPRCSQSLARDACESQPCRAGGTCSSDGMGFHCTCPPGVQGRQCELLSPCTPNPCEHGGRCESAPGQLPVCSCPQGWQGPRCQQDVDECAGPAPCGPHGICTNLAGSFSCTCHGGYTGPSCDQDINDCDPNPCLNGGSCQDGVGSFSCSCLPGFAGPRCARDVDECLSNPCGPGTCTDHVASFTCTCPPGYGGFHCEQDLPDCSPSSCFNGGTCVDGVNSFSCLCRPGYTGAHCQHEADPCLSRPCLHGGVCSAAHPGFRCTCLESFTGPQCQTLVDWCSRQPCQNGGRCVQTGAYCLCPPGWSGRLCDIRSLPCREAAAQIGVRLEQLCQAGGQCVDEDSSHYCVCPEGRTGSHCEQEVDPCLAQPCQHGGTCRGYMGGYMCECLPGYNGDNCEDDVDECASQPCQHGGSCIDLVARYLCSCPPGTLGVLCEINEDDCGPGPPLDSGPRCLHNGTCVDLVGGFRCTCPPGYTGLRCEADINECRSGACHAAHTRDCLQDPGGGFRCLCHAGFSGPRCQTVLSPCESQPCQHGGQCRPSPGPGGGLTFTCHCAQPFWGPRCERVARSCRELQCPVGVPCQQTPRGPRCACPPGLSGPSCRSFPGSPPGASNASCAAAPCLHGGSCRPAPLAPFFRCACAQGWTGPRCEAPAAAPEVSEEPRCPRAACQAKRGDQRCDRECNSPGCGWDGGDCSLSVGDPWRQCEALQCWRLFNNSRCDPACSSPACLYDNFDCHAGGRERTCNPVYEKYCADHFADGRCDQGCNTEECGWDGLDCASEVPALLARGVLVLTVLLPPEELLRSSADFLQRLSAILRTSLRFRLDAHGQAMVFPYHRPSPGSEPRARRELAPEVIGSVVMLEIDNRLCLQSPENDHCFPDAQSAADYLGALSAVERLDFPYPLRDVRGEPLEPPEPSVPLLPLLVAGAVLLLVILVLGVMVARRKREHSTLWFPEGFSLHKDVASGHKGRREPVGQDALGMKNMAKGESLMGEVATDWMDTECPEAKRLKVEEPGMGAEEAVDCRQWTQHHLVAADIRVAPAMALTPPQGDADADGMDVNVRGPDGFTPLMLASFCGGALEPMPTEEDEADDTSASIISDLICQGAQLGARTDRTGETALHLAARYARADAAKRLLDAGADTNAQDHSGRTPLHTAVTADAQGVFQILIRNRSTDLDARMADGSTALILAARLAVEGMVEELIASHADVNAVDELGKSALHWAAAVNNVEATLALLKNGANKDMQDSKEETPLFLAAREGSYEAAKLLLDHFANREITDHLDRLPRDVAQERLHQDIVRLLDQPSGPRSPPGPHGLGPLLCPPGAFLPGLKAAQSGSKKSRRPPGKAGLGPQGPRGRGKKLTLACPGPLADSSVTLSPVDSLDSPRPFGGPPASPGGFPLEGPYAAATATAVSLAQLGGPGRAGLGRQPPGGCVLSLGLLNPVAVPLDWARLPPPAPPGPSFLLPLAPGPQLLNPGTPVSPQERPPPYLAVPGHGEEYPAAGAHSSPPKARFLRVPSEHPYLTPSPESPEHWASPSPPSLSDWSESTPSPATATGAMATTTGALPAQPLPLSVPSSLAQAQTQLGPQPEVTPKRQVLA

[20] = small-molecule microarray binders of probe aEGFR, primary screen, biochemical, biotinylated probe, 635/667 nm fluorescence (AID 1097); conditions: higher = more signal;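 also: probe is a biotinylated anti-EGFR antibody binding compounds printed on slides; score combines fluorescence near 667 nm and signal to noise of each spot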

SMILES	composite z-score [1]	composite z-score [2]	composite z-score [3]	composite z-score [4]	composite z-score [5]	composite z-score [6]	composite z-score [7]	z-score [8]	composite z-score [9]	composite z-score [10]	composite z-score [11]	z-score [12]	z-score [13]	z-score [14]	composite z-score [15]	z-score [16]	composite z-score [17]	composite z-score [18]	composite z-score [19]	composite z-score [20]
CC(C)(C)OC(=O)CC[C@]1(C(=O)NCCN2CCOCC2)N=C(c2ccc(OCCCO)cc2)O[C@H]1c1ccccc1N=[N+]=[N-]	0.85	1.55	0.105	0.606	0.1	1.72	1.39	4.57 (inactive)	0.778	0.913	1.49	-0.417 (inactive)	-0.437 (inactive)	-0.535 (inactive)	3.38	0.102 (inactive)	0.373	-0.238	0.412	0.0988
O=C1O[C@@H](c2ccccc2)[C@@H](c2ccccc2)N2[C@@H](c3ccc(O)cc3)[C@]3(C(=O)Nc4ccc(C#CCCO)cc43)[C@@H](C(=O)Nc3nc4ccccc4s3)[C@H]12	0.0071	1.27	-0.0721	0.987	0.37	1.45	1.19	0.213 (inactive)	0.158	-0.236	1.55	0.782 (inactive)	0.403 (inactive)	1.93 (inactive)	2.81	0.887 (inactive)	-0.119	1.35	0.851	-0.0036
COCCOC(=O)N1C(=O)[C@@]2(c3cc(C#CCNC(N)=O)ccc31)[C@H](C(=O)N1CCCCCCC1)[C@H]1C(=O)O[C@H](c3ccccc3)[C@H](c3ccccc3)N1[C@@H]2c1ccc(O)cc1	0.333	0.189	-0.0557	0.159	0.845	0.571	0.596	-0.134 (inactive)	0.706	0.0066	1.41	0.355 (inactive)	-0.216 (inactive)	0.903 (inactive)	1.66	0.0623 (inactive)	0.111	1.46	1.08	-0.0381
COC(=O)[C@@]1(Cc2ccc(F)cc2)[C@H]2c3cc(C(=O)N4CCCC4)n(CCc4c[nH]c5ccc(OC)cc45)c3C[C@H]2CN1C(=O)c1ccccc1	1.66	-0.619	0.803	1.3	1.58	1.46	1.19	1.61 (inactive)	2.02	0.413	-0.508	-0.0567 (inactive)	-0.156 (inactive)	2.07 (inactive)	3.37	-0.803 (inactive)	0.957	1.26	1.11	0.44
CCCc1cccc(=O)o1	-0.218	-0.001	-0.112	0.191	0.168	0.785	1.24	0.273 (inactive)	-0.278	0.155	0.804	-0.91 (inactive)	0.641 (inactive)	-0.467 (inactive)	1.17	-0.454 (inactive)	-0.0475	0.614	0.363	0.0276
CN1C(=O)C2C(C1=O)C1C=C(c3ccc(CO)cc3)C2C(c2cccs2)N1Cc1cccc(OC(F)(F)F)c1 (stereo not given)	-0.16	0.669	-0.109	0.432	1.25	1.87	1.35	0.785 (inactive)	0.875	0.0505	1.55	-1.68 (inactive)	-2.57 (inactive)	3.35 (inactive)	2.65	0.907 (inactive)	0.0007	1.38	1.09	-0.013
